Assay [1] has as its target Estrogen receptor (Homo sapiens) (UniProt P03372). As to the kind of experiment: qHTS assay for small molecule agonists of estrogen receptor alpha signaling (AID 588514).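 Further: 0% = vehicle only and 100% = reference agonist; nearly all actives have a fitted effect of over 70% in size.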 In short, it runs like this:
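Fluorescence from CCF4 cleavage reports ER-alpha-driven beta-lactamase expression in HEK 293 cells treated 18 hrs at 37 C. Data normalized to 17-beta-estradiol (20 nM) and DMSO, fitted to Hill equation.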
On the technique in general: qHTS replaces the single test concentration by a dilution series.

Assay [2] has as its target Glucocorticoid receptor (Homo sapiens) (UniProt P04150). As to the kind of experiment: qHTS assay for small molecule agonists of glucocorticoid receptor signaling (AID 588532; active means well fitted curve in the direction sought with a large enough effect in the signal ratio, with a control signal flat; the % refers to the signal ratio;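 further: 100% = dexamethasone at 0.1 µM and 0% = DMSO only wells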). To be noted: HeLa MMTV-bla, beta-lactamase ratio, agonist, 18 h; stronger effect = higher value; percent of dexamethasone control, DMSO zero. Put shortly: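 Titration series, up to 92 uM, applied to GRE-bla HeLa cells for 18 h at 37 C. Detection by CCF4 FRET substrate after 2 h at RT.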

The target of assay [3] is Vitamin D3 receptor (Homo sapiens) (UniProt P11473). As to the kind of experiment: qHTS assay for small molecule antagonists of vitamin D receptor signaling (AID 588541).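 Further: receptor activated by calcitriol during compound treatment; series mostly up to about 77 µM; on the % scale 0 is the no-effect control and ±100 the full control effect.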 In short, it runs like this: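 VDR-UAS-bla HEK293T cells (2000/well, 2% charcoal-stripped FBS) were treated with titrated compounds plus 1-alpha,25-dihydroxyvitamin D3 (50 nM or 3 nM final) for 16 h at 37 C. CCF4 beta-lactamase fluorescence was read; Hill fits gave IC50.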
Vitamin D3 receptor (Homo sapiens), sequence (P11473 whole entry, looked up): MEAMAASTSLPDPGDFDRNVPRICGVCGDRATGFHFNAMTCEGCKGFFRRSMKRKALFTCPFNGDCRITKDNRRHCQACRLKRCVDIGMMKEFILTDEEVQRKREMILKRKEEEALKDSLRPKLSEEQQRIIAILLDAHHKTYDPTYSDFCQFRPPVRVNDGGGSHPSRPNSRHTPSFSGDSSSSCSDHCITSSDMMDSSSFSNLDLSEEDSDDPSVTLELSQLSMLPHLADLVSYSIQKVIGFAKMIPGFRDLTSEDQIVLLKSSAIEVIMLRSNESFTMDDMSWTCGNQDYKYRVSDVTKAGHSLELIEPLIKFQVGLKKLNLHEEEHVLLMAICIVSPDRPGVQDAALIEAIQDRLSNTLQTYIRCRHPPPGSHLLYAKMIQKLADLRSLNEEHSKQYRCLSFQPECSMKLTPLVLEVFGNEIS

Assay [4] has the same target. As to the kind of experiment: qHTS assay for small molecule agonists of vitamin D receptor signaling (AID 588543).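 Further: 0% = DMSO basal and 100% = reference agonist control.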 Put shortly:
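GeneBLAzer VDR-UAS-bla HEK293T cells in 2% charcoal-stripped FBS medium were dosed with compound titrations for 16 h at 37 °C; CCF4 β-lactamase readout (405 nm ex, 460/530 nm em). EC50 and efficacy from Hill fits, normalized to 50 nM calcitriol (100%) and DMSO (0%).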

The nature of assay [5]: qHTS assay for small molecule agonists of retinoid X receptor alpha signaling (AID 588544).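 On activation: 0% = DMSO basal wells and 100% = reference agonist.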 The conditions noted are these: HEK293T RXRa-UAS-bla, beta-lactamase reporter, 18 h; 530 nm emission.
In assay [6] the target is Retinoic acid receptor RXR-alpha (Homo sapiens) (UniProt P19793). The description is as above.
Retinoic acid receptor RXR-alpha (Homo sapiens), sequence (P19793 whole entry, looked up): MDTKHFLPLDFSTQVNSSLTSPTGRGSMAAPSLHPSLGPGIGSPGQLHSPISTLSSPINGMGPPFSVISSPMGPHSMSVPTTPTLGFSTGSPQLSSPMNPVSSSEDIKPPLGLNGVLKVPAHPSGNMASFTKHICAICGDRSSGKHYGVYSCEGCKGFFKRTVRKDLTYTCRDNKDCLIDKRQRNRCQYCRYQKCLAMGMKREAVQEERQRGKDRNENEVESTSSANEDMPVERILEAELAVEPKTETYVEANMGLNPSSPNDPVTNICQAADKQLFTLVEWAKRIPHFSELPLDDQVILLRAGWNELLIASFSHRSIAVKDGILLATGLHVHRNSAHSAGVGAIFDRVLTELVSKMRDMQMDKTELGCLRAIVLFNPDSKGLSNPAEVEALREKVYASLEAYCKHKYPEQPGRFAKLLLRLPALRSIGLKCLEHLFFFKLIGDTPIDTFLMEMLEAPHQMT
In assay [7] the target is Thyroid hormone receptor beta (Homo sapiens) (UniProt P10828). As to the kind of experiment: qHTS assay for small molecule agonists of thyroid hormone receptor beta signaling (AID 588545).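 Further: 0% = DMSO only and 100% = 10 nM T3.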 Put shortly:
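Beta-lactamase reporter activity under TR response element control is measured in HEK 293 cells after 18 hrs compound exposure. Signal is ratiometric CCF4 fluorescence, 460/530 nm.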

A short description of assay [8]: qHTS assay for small molecule antagonists of retinoid X receptor alpha signaling (AID 588546; active means well fitted inhibition curve with a large enough effect in the signal ratio, with a control signal flat, not every such curve was filed as active; the % refers to the signal ratio;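 further: cells stimulated with 9-cis-retinoic acid as agonist; on the % scale 0 is the no-effect control and ±100 the full control effect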). The conditions noted are these: HEK293T RXRa-UAS-bla, beta-lactamase ratio, antagonist mode; measured here: W530 green channel, cytotoxicity proxy. In short, it runs like this:
(§1)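 Beta-lactamase reporter inhibition, read as CCF4 fluorescence ratio (ex 405, em 460/530 nm) after 2 h at RT. HEK293T UAS-bla cells, 2500/well, were stimulated with 9-cis-RA at 500 or 100 nM final alongside test compound for 18 h at 37 C.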

Assay [9] has as its target Retinoic acid receptor RXR-alpha (Homo sapiens) (UniProt P19793). The description is as above. The conditions noted are these: HEK293T RXRa-UAS-bla, beta-lactamase ratio, antagonist mode. Put shortly:
as §1

Assay [10] can be described thus: qHTS assay for small molecule activators of the p53 signaling pathway (AID 651743; active means well fitted activation curve with a large enough effect in the signal ratio, not every such curve was filed as active; the % refers to the signal ratio; further: series mostly up to about 92 µM; % of control where 0% means no effect). To be noted: HCT-116 p53RE-bla, beta-lactamase FRET ratio, 16 h; activation: stronger effect = higher value. Put shortly: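 Here HCT-116 cells with an integrated p53-responsive beta-lactamase gene were incubated with compounds (16 hours, 37 C) after a 5-hour plating period; beta-lactamase activity was detected as fluorescence intensity via B/G FRET substrate.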

The nature of assay [11]: qHTS assay for environmental chemicals that activate the Aryl hydrocarbon Receptor (AhR) signaling pathway (AID 651777; active means well fitted curve in the direction sought with a large enough effect; an effect the other way counts as inactive or inconclusive; further: % of control where 0% means no effect; nearly all actives have a fitted effect of over 15% in size). To be noted: 1A2-DRE human hepatoma cells, luciferase, 24 h; activation: stronger effect = higher value. Put shortly:
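AhR activation is scored as a rise in luciferase from a stable DRE–CYP1A2 promoter construct in human hepatoma cells. Treatment lasts 24 hr at 37 C; detection uses One-Glo after 30 min at room temperature.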

Assay [12] deals with Peroxisome proliferator-activated receptor alpha (Homo sapiens) (UniProt Q07869). As to the kind of experiment: qHTS assay for small molecule agonists of the peroxisome proliferator-activated receptor alpha (PPARalpha) signaling pathway (AID 651778; active means well fitted curve in the direction sought with a large enough effect; an effect the other way counts as inactive or inconclusive; further: % of control where 0% means no effect). The conditions noted are these: PathHunter PPARalpha complementation, chemiluminescence, 6 h; max response: stronger effect = higher value. In short, it runs like this: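 Cells plated at 2,000/well and held overnight at 37 C, 5% CO2, then compound added by pin tool for 6 hr; after PathHunter detection reagent and 60 min at room temperature, chemiluminescence from enzyme complementation was read.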
Peroxisome proliferator-activated receptor alpha (Homo sapiens), sequence (Q07869 whole entry, looked up): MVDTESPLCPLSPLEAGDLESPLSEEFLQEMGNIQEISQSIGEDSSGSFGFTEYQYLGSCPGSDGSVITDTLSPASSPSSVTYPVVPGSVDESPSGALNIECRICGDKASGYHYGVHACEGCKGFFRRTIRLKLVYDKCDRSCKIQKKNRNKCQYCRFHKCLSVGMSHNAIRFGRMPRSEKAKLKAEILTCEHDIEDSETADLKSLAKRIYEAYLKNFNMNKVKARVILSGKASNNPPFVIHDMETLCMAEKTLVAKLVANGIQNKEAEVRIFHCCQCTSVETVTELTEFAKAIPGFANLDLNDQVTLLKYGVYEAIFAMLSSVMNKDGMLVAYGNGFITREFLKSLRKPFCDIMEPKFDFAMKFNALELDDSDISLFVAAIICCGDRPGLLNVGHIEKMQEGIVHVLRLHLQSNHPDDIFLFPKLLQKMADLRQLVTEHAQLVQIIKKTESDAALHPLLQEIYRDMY

A short description of assay [13]: qHTS assay for small molecule agonists of the antioxidant response element (ARE) signaling pathway measured by Nrf2-dependant transcriptional activity - cell viability counter screen (AID 720653; active means well fitted curve in the direction sought with a large enough effect in the repeat runs; an effect the other way counts as inactive or inconclusive; further: on the % scale 0 is the no-effect control and ±100 the full control effect). To be noted: ARE-bla HepG2 viability, CellTiter-Glo ATP luminescence, 16 h; max response: stronger effect = lower value. In short, it runs like this: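 ARE-bla HepG2 cells (2,000/well) rested 5 hrs at 37C/5% CO2, then exposed to compounds in DMSO for 16 hrs. Viability was read in the same wells as intracellular ATP by luminescence, 30 min at room temperature after reagent addition.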

The nature of assay [14]: qHTS assay for cell viability of HEK293 cells (AID 743288; active means well fitted curve in the direction sought with a large enough effect; an effect the other way counts as inactive or inconclusive; further: on the % scale 0 is the no-effect control and ±100 the full control effect; nearly all actives have a fitted effect of over 50% in size). The conditions noted are these: ATP luminescence (CellTiter-Glo), 18 h; max response: stronger effect = lower value. In short, it runs like this:
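After 18 h compound exposure at 37 C, parental HEK293 cells (2,000/well) are lysed with CellTiter-Glo and luminescence is read following 30 min at room temperature.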

Assay [15] can be described thus: NCATS anti-infectives library activity on HEK293 viability as a counter-qHTS vs the C. elegans viability qHTS (AID 1745854; active means well fitted curve in the direction sought with a large enough effect; an effect the other way counts as inactive or inconclusive;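 further: HEK293 cells exposed to compounds for 24 hr before the viability read; on the % scale 0 is the no-effect control and ±100 the full control effect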). In short, it runs like this:
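Compound titrations (final up to 41.7 uM) were incubated with HEK293 cells for 24 hr at 37C under 5% CO2. Viable cells were quantified with CellTiter-Glo after 10 min at ambient temperature.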

The nature of assay [16]: NCATS anti-infectives library activity on the primary C. elegans qHTS viability assay (AID 1745855). Further: potency means the concentration at half of the fitted maximal effect. Put shortly:
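Titration-based screen in worms: eggs hatched overnight in M9, L1 larvae fed TOP10 capsules in S medium with compound, incubated 21 °C for 7 days; fluorescent objects gated by size and intensity at days 0, 3 and 7.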

Assay [17] has as its target Nuclear receptor subfamily 1 group I member 2 (Rattus norvegicus) (UniProt Q9R1A7). As to the kind of experiment: qHTS assay for small molecule activators of the rat pregnane X receptor (rPXR) signaling pathway (AID 651751; call rule not given here; further: 0% is about no effect). To be noted: rPXR reporter cells, luciferase (One-Glo), 24 h.
A short description of assay [18]: qHTS assay for small molecule activators of the human pregnane X receptor (PXR) signaling pathway (AID 720659; call rule not given here; further: 0% is about no effect).

Results filed as inconclusive are left out. Activity calls are given as the source filed them. Unless noted, the call rests on the fitted dose curve.

Nuclear receptor subfamily 1 group I member 2 (Rattus norvegicus), sequence (Q9R1A7 whole entry, looked up): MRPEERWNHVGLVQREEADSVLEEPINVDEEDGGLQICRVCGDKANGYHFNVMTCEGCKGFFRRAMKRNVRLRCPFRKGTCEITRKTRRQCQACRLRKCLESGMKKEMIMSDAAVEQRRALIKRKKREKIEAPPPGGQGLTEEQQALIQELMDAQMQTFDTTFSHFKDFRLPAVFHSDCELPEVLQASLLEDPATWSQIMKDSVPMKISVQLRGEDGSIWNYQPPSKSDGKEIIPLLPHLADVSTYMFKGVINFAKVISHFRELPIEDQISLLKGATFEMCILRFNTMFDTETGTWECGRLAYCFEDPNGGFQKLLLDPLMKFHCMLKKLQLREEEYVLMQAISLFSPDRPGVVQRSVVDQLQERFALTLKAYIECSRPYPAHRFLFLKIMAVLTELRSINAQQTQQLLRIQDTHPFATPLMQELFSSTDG
Glucocorticoid receptor (Homo sapiens), sequence (P04150 whole entry, looked up): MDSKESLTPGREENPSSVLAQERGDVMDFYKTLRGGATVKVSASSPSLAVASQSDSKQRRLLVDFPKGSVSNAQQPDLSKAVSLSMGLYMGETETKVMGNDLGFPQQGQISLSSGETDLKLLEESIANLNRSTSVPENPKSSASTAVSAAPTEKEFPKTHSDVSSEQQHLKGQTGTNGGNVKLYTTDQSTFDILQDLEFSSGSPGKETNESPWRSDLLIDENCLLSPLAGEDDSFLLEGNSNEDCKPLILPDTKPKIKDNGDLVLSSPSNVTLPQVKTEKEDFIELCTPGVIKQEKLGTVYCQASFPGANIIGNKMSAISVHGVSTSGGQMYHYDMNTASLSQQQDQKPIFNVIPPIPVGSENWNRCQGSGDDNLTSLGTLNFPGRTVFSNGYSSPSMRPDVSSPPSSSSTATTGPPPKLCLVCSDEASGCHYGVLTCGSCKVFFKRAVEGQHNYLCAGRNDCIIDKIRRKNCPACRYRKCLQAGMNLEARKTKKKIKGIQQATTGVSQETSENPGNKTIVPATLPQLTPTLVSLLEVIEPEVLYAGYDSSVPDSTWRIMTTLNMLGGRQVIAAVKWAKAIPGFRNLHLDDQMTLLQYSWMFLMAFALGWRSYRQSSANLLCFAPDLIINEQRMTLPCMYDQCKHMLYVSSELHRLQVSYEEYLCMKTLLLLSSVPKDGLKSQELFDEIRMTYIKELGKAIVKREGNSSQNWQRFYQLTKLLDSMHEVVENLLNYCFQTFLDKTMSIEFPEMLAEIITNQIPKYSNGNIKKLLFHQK
Estrogen receptor (Homo sapiens), sequence (P03372 whole entry, looked up): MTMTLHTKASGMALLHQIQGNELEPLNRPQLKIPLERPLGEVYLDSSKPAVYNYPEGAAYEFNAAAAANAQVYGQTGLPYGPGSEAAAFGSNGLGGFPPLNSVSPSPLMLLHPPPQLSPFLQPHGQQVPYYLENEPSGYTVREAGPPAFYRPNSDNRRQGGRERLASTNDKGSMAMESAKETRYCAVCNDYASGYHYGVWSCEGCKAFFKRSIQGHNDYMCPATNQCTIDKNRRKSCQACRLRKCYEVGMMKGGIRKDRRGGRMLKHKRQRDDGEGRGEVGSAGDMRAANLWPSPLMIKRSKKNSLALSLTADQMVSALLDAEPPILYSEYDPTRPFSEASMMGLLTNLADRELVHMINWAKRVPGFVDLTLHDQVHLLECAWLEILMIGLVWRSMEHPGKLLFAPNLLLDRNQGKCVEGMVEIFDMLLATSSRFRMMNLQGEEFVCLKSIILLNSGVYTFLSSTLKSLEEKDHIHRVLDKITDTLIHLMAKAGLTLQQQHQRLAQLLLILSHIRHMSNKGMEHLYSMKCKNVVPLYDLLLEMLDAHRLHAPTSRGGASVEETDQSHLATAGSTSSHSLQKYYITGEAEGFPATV
Thyroid hormone receptor beta (Homo sapiens), sequence (P10828 whole entry, looked up): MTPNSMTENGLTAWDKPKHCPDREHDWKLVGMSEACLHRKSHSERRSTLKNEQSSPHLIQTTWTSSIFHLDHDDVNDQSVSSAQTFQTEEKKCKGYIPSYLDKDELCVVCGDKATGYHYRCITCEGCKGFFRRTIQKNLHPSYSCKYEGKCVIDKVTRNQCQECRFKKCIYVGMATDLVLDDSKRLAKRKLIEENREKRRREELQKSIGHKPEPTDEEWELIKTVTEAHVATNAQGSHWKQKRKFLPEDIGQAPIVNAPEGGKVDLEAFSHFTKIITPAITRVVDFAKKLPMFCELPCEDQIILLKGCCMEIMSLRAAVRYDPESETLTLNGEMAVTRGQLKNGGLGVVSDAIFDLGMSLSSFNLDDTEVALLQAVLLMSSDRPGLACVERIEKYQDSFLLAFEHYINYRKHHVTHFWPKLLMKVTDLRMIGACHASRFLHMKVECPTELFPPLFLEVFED

Regarding `O=C(O[C@@H]1Cc2c(O)cc(O)cc2O[C@@H]1c1cc(O)c(O)c(O)c1)c1cc(O)c(O)c(O)c1`, the Potency entry in assay [1] and in [15] was “inactive” each time. Moreover, the activation in assay [2] was 4.83% (inactive); in [10], -1.73% (inactive); in assay [11], -3.33% (inactive). In addition, the call in assay [3], in assay [4], in [6], in [7] and in [18] was inactive. Besides, the max response in assay [5] was -0.202%; in [8], -13.5%; in assay [9], -1.14% (inactive); in assay [12], -1.73% (inactive); in [13], -12.8% (inactive); in [14] it was -1.55% (inactive). In addition, the max response in assay [17] was -1.38% (inactive). Further, the Potency in assay [16] was 163 nM (active).

The record behind these values is PubChem BioAssay (NCATS).
